Only some compounds are listed: those with a hit (about 3.8% of all), similar ones and a draw of the others.
KAT2A inh: blocks human GCN5L2 histone acetyltransferase; Q92830; GCN5L2 HAT assay, ThioGlo1 CoA-SH fluorescence; Potency, µM (series often up to 58.9 µM), without a hit: at the top dose activity change, negative = inhibition, most hits filed as inhibitors; 390,000 compounds, 0.21% hits; AID 504327; note: potency is the fitted concentration of half-maximal effect
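ThioGlo1-coupled HAT assay: 20nM GCN5L2, 70uM acetyl-CoA, 75uM H3(1-25) peptide, pH 7.5. Fluorescence read at 340/540nm at start and after 20 min at room temperature.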
VDR inh: inhibitors of human vitamin D receptor. P11473. VDR-SRC2-3 peptide fluorescence polarization, 2 h. Potency, µM, without a hit: max response, negative = inhibition, usual class: inhibitors. 400,000 compounds, 0.93% hits; note: potency is the fitted concentration of half-maximal effect
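Signal is fluorescence polarization, reporting how far test compounds block the interaction of VDR with the SRC2-3 coregulator peptide after a 2 h room-temperature incubation.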
TrxR1 substrate: substrates of rat thioredoxin reductase 1; purified TrxR1 substrate turnover, NADPH consumption readout; AID 588456; 390,000 compounds, 0.01% hits; Potency, µM (highest dose often 114 µM), inactives show at the top dose activity change, negative = substrate turnover; note: potency is the fitted concentration of half-maximal effect; nearly all actives have a fitted effect of over 50% in size
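Rat TrxR1, dispensed at 90 nM, was prereduced with 400 uM NADPH (final) for 5 min at ~22 deg C, then incubated with compound 15 min before 400 uM selenite. A first-read NADPH fluorescence drop versus no-compound background flagged substrates.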
Sfp PPTase inh: blocks B. subtilis Sfp PPTase activity. Q9F4F7. Biochemical Sfp PPTase activity, qHTS. Potency, µM, for inactives: largest response in the series, negative = inhibition, actives largely listed as inhibitors. 310,000 compounds, 3.5% hits. AID 1490;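 note: the enzyme is Sfp with the accession as filed and its product quenches rhodamine fluorescence; potency is the fitted concentration of half-maximal effect; 0% = enzyme reaction without inhibitor and -100% = no enzyme wells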
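Reaction rates are the 30-min fluorescence difference (ex 525, em 598 nm) in wells containing 15 nM Sfp, 5 uM rhodamine-CoA and 12.5 uM BHQ-2-YbbR at pH 7.6 with 10 mM MgCl2.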
rTrxR1 inhibitor: inhibitors of rat thioredoxin reductase 1 | recombinant rTrxR1, NADPH fluorescence consumption, selenite substrate | Potency, µM (doses to about 114 µM), for the others: at the highest dose activity change, negative = inhibition, hits mostly inhibitors | 390,000 compounds, 1% hits | AID 588453; note: potency is the fitted concentration of half-maximal effect; nearly all actives have a fitted effect of over 65% in size
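Rat TrxR1 (90 nM in the dispensed reagent) was pre-reduced with 400 uM NADPH for 5 min at room temperature, then incubated with compound for 15 min. After 400 uM selenite was added, NADPH fluorescence (Ex 340/Em 450 nm) was followed for 8 min.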
GLS inhibitor: blocks human kidney-isoform glutaminase activity; Potency, µM (highest dose often 45.5 µM), without a hit: at the top dose activity change, negative = inhibition, actives largely listed as inhibitors; AID 624170; GLS enzymatic activity, qHTS titration; O94925; 410,000 compounds, 0.21% hits; note: potency is the fitted concentration of half-maximal effect
Target sequence (O94925 whole entry, looked up, canonical isoform): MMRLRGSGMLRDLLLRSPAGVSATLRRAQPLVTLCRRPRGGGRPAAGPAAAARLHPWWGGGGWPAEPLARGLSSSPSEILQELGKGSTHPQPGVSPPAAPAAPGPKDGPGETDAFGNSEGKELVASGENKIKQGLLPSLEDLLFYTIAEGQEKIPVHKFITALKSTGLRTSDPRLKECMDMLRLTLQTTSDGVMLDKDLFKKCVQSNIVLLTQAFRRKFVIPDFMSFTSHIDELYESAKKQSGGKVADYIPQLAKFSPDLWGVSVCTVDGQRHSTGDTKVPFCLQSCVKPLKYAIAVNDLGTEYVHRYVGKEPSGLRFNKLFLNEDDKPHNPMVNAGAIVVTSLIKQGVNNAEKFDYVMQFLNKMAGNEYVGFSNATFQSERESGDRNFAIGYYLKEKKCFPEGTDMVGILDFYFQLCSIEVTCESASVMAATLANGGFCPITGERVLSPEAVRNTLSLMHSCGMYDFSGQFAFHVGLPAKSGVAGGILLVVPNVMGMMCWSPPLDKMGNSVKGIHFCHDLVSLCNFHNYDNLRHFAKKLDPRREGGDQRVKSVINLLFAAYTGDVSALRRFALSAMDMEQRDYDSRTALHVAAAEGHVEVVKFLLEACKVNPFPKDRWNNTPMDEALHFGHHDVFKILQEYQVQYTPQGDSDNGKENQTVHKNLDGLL
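Enzyme dispensed in phosphate buffer (45 mM, pH 8.2, 0.02% Tween-20), compounds pinned in, then 1 mM L-glutamine solution and the glutamate oxidase–HRP–Amplex Red mix added; fluorescence read immediately and again after 30 min at room temperature.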
Sfp PPTase conf: confirmation of Bacillus subtilis Sfp PPTase inhibitors; shares compounds with Sfp PPTase inh; Sfp PPTase enzymatic assay, qHTS titration; Potency, µM (series often up to 114 µM), without a hit: at the highest dose activity change, negative = inhibition, actives largely listed as inhibitors; 380 compounds, 79% hits; AID 2701;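 note: potency is the fitted concentration of half-maximal effect; plate controls were uninhibited Sfp reaction for no effect and no enzyme control for full effect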
Sfp gel assay: Inhibits Bacillus subtilis Sfp phosphopantetheinyl transferase; AID 2707; shares compounds with Sfp PPTase inh; Potency, µM, most hits filed as inhibitors; 210 compounds, 20% hits; purified Sfp, gel-based phosphopantetheinylation read-out;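 active = potency below 100 µM; inconclusive = dose-dependent response but potency above 100 µM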;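 note: band intensities scaled against SCH202676 control wells before curve fitting; potency is an IC50 for inhibitors of Sfp transfer activity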
Starred values were filed as active, the others as inactive; i = inactive; ? = inconclusive; nt = not tested or not shown; ! = not confirmed by another sample; [ ] = remark or other dose. Unless noted, calls come from the whole dose curve; as a rule, active = well fitted curve in the direction sought with a large enough effect; inconclusive = small, poorly fitted or top-dose-only effect, or another doubt; inactive = no such curve, though single readings can be large; an effect the other way counts as inactive or inconclusive. Unless noted, % is set by controls: 0 for no effect and ±100 for the full control effect.

SMILES	KAT2A inh	VDR inh	TrxR1 substrate	Sfp PPTase inh	rTrxR1 inhibitor	GLS inhibitor	others
Cc1ccc(S(=O)(=O)NNC(=O)c2cc3cc4ccccc4nc3s2)cc1	-4%	5%	-4%[57.1 µM]	-9%	0%[57.1 µM]	27%
COC(=O)c1ccc2nc(-c3ccc(F)cc3)c(Cc3cccc(F)c3)n2c1	nt	nt	nt	nt	nt	6%
Oc1ccc(-c2csc(Nc3ncccn3)n2)c(O)c1	-1%	-2%	4%[57.1 µM]	50µM*	10%[57.1 µM]	-12%
Cc1cc([N+](=O)[O-])ccc1Nc1nc2ccccc2n2cnnc12	-5%	-19%	1%	-2%	10%	-9%
Clc1ccc(-c2nnc(-c3ccccc3Cl)o2)cc1	0%	-12%	9%[57.1 µM]	71µM*	2%[57.1 µM]	-12%
Cc1ccc2c(c1)C(N1CCCC1=O)CC(c1ccco1)N2 (stereo not drawn)	-3%	-13%	55%[57.1 µM]	40µM*	-44%	?	Sfp PPTase conf=26µM*;Sfp gel assay=i
Cc1ccc2c(c1)CCCN2C(=O)Nc1ccc2c(c1)OCO2	-2%	?	8%[57.1 µM]	3.2µM*	9%[57.1 µM]	35%	Sfp PPTase conf=?;Sfp gel assay=i
O=C(CSc1nnc(-c2ccncc2)n1Cc1ccco1)OC1CCCCC1	-21%	-20%	3%	14µM*	?	-8%	Sfp PPTase conf=53µM*;Sfp gel assay=i
CCC(C)NC(=O)/C(=C/c1ccco1)c1ccccc1 (stereo not drawn)	-14%	8%	5%	3.2µM*	?	-1%
Cc1oc(=O)c(NC(=O)c2ccc(Cl)cc2)cc1C(=O)c1ccccc1	-12%	25µM*	5%	8.9µM*	?	9%
CCOc1ccc2[nH]c(=O)c(C(c3nnnn3Cc3ccco3)N3CCC(C)CC3)cc2c1 (stereo not drawn)	-19%	-8%	18%	3.5µM*	?	-2%	Sfp PPTase conf=8.3µM*
C/C=C/c1ccc(OCCCCn2cncn2)c(OC)c1	-11%	-10%	1%	1.1µM*	2%	20%	Sfp PPTase conf=-1%;Sfp gel assay=i
C[C@@H](NCCCc1cccc(C(F)(F)F)c1)c1cccc2ccccc12	-13%	2%	-3%	79µM*	15%	4%	Sfp PPTase conf=24µM*
CN(C)CCCN1c2ccccc2CCc2ccc(Cl)cc21	-2%	-4%	4%[57.1 µM]	56µM*!	?	-3%	Sfp PPTase conf=?;Sfp gel assay=i
CC1CN(CCCCOc2ccc(Cl)c3ccccc23)CC(C)O1 (stereo not drawn)	-11%	-12%	5%	79µM*	2%	1%
CC#CCN1C=C(C(=O)OCC)C(C)N(Cc2ccc(Br)cc2)S1(=O)=O (stereo not drawn)	-13%	-27%	3%	nt	6%	-2%
Cc1ccc(-c2cc(C(=O)NCc3ccco3)c3ccccc3n2)s1	?	?	111%[57.1 µM]	2.8µM*	?	-3%	Sfp PPTase conf=47µM*;Sfp gel assay=?
CCOC(=O)c1c(NC(C)=O)sc2c(OCCN(CC)CC)c(Br)ccc12	-3%	-9%	6%	7%	9%	1%
O=C(CCCN1C(=O)/C(=C/c2cccs2)SC1=S)Nc1ccc(O)c(C(=O)O)c1	-7%	nt	nt	?	nt	nt
COc1ccc(NC(=O)CSc2ccc(-c3cccs3)nn2)cc1	-8%	4%	-7%	nt	-2%	4%
CCn1c(=N)c(C(=O)NCc2ccccc2)cc2c(=O)n3cccc(C)c3nc21	-4%	-9%	292%	nt	50%	3%
N#Cc1cccc(NC(=O)CSc2sc3c(O)cc(=O)[nH]c3c2C#N)c1	-16%	-4%	-8%	?	21%[57.1 µM]	11%
COC(=O)CNC(=O)C1Nc2ccccc2C2C=CCC12 (stereo not drawn)	nt	?	4%[57.1 µM]	nt	8.9µM*	-14%
Cc1[nH]n(-c2ccccc2)c(=O)c1C(c1ccc(C(=O)O)cc1)c1c(C)[nH]n(-c2ccccc2)c1=O	1%	-11%	-2%	-1%	-31%	-7%
Cc1ccc(OCc2ccc(C(=O)N3CCOCC3)cc2)cc1C	-7%	1%	1%[2.29 µM]	35µM*	-30%[2.29 µM]	6%
SMILES	KAT2A inh	VDR inh	TrxR1 substrate	Sfp PPTase inh	rTrxR1 inhibitor	GLS inhibitor	others
CO/N=C(\C(=O)N[C@@H]1C(=O)N2C(C(=O)[O-])=C(C[n+]3cccc4c3CCC4)CS[C@H]12)c1csc(N)n1	?	28µM*	nt	56µM*	nt	?	Sfp PPTase conf=42µM*;Sfp gel assay=56µM*
Cc1ccc(Cn2c(=S)[nH]c3ccc(N4CCOCC4)cc3c2=O)o1	?	18µM*	5%	2.5µM*	4.5µM*	-6%	Sfp PPTase conf=2.6µM*
CCOC(=O)/C=C/C(=O)Nc1ccc(S(=O)(=O)Nc2c(C)cc(C)cc2C)cc1	0%	6%	-8%	8%	-5%	-1%
N#Cc1ccc(-c2ccc(C3Nc4ccccc4C(=O)N3O)o2)cc1 (stereo not drawn)	4%	?	5%	nt	7.1µM*	43%
CNC(=O)c1c(N)sc2c1CCCCC2	-11%	nt	nt	20µM*	nt	nt	Sfp PPTase conf=21µM*
Cc1cccc2sc(NNC(=O)c3cc(=O)c4ccccc4o3)nc12	-9%	?	-5%	45µM*	-18%	0%
O=S(=O)(Nc1ccc2nc(C(F)(F)F)[nH]c2c1)c1ccccc1	-2%	3%	19%	10%	16%	39%
CC1(C)Cc2c(C#N)c(SCc3ccccc3)nc(N3CCOCC3)c2CO1	?	17%	-4%	-13%	4%	14%
O=C(COC(=O)/C=C/c1ccco1)NCc1ccccc1Cl	-7%	6%	1%	7.9µM*	-17%	-1%	Sfp PPTase conf=37µM*;Sfp gel assay=i
CCOc1ccccc1CNc1ccc(O)cc1	-4%	40µM*	-7%	10µM*	?	-21%	Sfp PPTase conf=11µM*;Sfp gel assay=i
CC(C)(C)c1ccc(C(=O)CCCN2CCC(OC(c3ccccc3)c3ccccc3)CC2)cc1	2%	2%	-10%[57.1 µM]	50µM*	?	-7%	Sfp PPTase conf=47µM*;Sfp gel assay=i
Cc1ccc(C)c(S(=O)(=O)c2c(C)cc(C)nc2Cl)c1	-4%	0%	-6%	10%	-4%	3%
O=C(NCC(=O)N(Cc1ccco1)C(C(=O)NC1CCCCC1)c1cccnc1)c1cccs1 (stereo not drawn)	-19%	3%	0%	12%	-12%	-8%
CCOC(=O)c1cnn(CCOC(=O)c2ccc(OC)cc2)c1NC(=O)c1ccc(OC)cc1	-3%	-6%	-2%	-16%	10%	9%
Cc1[nH]nc(SCC(=O)NCc2ccccc2)c1[N+](=O)[O-]	0%	-11%	1%[57.1 µM]	-2%	0%[57.1 µM]	1%
COc1cc(NCc2ccc3nc(N)nc(N)c3c2C)cc(OC)c1OC	-18%	25µM*	nt	32µM*	nt	-7%	Sfp PPTase conf=37µM*
O=C(CSc1ncn[nH]1)NNC(=O)c1ccccc1	-3%	3%	2%[57.1 µM]	nt	4%[57.1 µM]	-1%
NCCc1c(-c2ccccc2)n(-c2ccccc2)c2ccccc12	-6%	5%	1%[57.1 µM]	16µM*	6%[57.1 µM]	-5%	Sfp PPTase conf=42µM*;Sfp gel assay=i
N#CC1=C(SCC(=O)Nc2ccccc2)NC(=O)CC1c1ccco1 (stereo not drawn)	nt	-11%	8%	nt	-4%	-2%

Screening data from PubChem BioAssay.
